Data taken from PubChem BioAssay (EPA / NIEHS).
Results filed as inconclusive are left out. The source made the active and inactive calls. How the source made its calls, unless noted: active means hit-call score of the fitted dose curve at least 0.9, where 1 is the maximum; inconclusive means response in the unintended direction; inactive means score below 0.9.

Legend:
[1] = molecular target: human RAR-related Orphan Receptor gamma (RORg), RORC (gene 6097) (UniProt P51449); assay: ATG_RORg_TRANS: Attagene TRANS-FACTORIAL HepG2 Assay for human RAR-related Orphan Receptor gamma (RORg) (AID 2283011);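 on AC50: potency for induction of reporter transcripts above DMSO so activators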
Summary of the method: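 HepG2 cells transiently transfected with GAL4-UAS reporter units and chimeric RORg-Gal4 construct; after 24 h chemical exposure, reporter mRNA measured by RT-PCR with fluorescent capillary electrophoresis, gain of signal fitted against DMSO.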

[2] = molecular target: Retinoic acid receptor RXR-alpha (Homo sapiens) (UniProt P19793); assay: ATG_RXRa_TRANS: Attagene TRANS-FACTORIAL HepG2 Assay for human Retinoid X Receptor alpha (RXRa) (AID 2283012)
Summary of the method: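 TRANS format reporting activity of exogenous RXRa-Gal4 chimera in transiently transfected HepG2, 24 h exposure. Reporter transcripts quantified by RT-PCR with capillary electrophoresis, with gain of signal scored relative to DMSO.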

[3] = molecular target: human Thyroid Receptor alpha (THRa1), THRA (gene 7067) (UniProt P10827); assay: ATG_THRa1_TRANS: Attagene TRANS-FACTORIAL HepG2 Assay for human Thyroid Receptor alpha (THRa1) (AID 2283014)
Summary of the method: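 HepG2 cells transiently transfected with chimeric NR-Gal4 and GAL4-UAS reporter units, dosed 24 h. Reporter mRNA quantified by RT-PCR, fluorescent labeling, HpaI digestion and capillary electrophoresis; gain-of-signal fit versus DMSO.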

[4] = molecular target: human Vitamin D Receptor (VDR), VDR (gene 7421) (UniProt P11473); assay: ATG_VDR_TRANS: Attagene TRANS-FACTORIAL HepG2 Assay for human Vitamin D Receptor (VDR) (AID 2283022)
Summary of the method: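 HepG2 cells were transiently transfected with GAL4-UAS reporter units and a chimeric VDR-Gal4 construct, then dosed for 24 hours. Reporter mRNA was quantified by RT-PCR, fluorescent labeling, HpaI digestion and capillary electrophoresis; gain of signal analysed vs DMSO.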

[5] = molecular target: human Retinoid X Receptor beta (RXRb), RXRB (gene 6257) (UniProt P28702); assay: ATG_RXRb_TRANS: Attagene TRANS-FACTORIAL HepG2 Assay for human Retinoid X Receptor beta (RXRb) (AID 2283013)
Summary of the method: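 Readout is reporter transcript induction after 24 h dosing. It is measured by RT-PCR of total RNA followed by fluorescent capillary electrophoresis. HepG2 liver cells carry transfected multiple reporter units driven by an exogenous RXRb-Gal4 fusion; activity is relative to DMSO.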

[6] = read-out: E-selectin (Homo sapiens) (UniProt P16581); assay: BSK_3C_Eselectin: BioMAP Diversity Plus: 3C Assay for Eselectin Biomarker Activity (AID 2283015; active means hit-call score of the fitted dose curve at least 0.9, where 1 is the maximum; inactive means score below 0.9); settings: primary human endothelial cells (HUVEC); actives raise or lower the signal
Summary of the method: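 Primary human umbilical vein endothelial cells (3C system), read 24 h after compound addition; E-selectin measured by ELISA. Bidirectional curve fitting against DMSO baseline; cytotoxicity by parallel SRB total-protein staining.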

[7] = read-out: Interleukin-1 alpha (IL1a), IL1A (gene 3552); assay: BSK_BE3C_IL1a: BioMAP Diversity Plus: BE3C Assay for Interleukin-1 alpha (IL1a) Biomarker Activity (AID 2283016; active means hit-call score of the fitted dose curve at least 0.9, where 1 is the maximum; inactive means score below 0.9); settings: primary human bronchial epithelial cells; actives raise or lower the signal
Summary of the method: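 IL-1a measured by ELISA after 24 h treatment of human primary bronchial epithelial cells, with gain or loss of signal fitted versus DMSO. Parallel cultures stained with SRB gauge overt cytotoxicity.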

[8] = read-out: Monocyte Chemoattractant Protein-1 (MCP1), CCL2 (gene 6347); assay: BSK_3C_MCP1: BioMAP Diversity Plus: 3C Assay for Monocyte Chemoattractant Protein-1 (MCP1) Biomarker Activity (AID 2283017; active means hit-call score of the fitted dose curve at least 0.9, where 1 is the maximum; inactive means score below 0.9); settings: primary human endothelial cells (HUVEC); actives raise or lower the signal
Summary of the method: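 Human umbilical vein endothelial cells (3C system) exposed to chemicals for 24 h; MCP-1 quantified by ELISA against the DMSO baseline with bidirectional fitting, and parallel SRB staining used to assess cytotoxicity.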

[9] = read-out: Monocyte Chemoattractant Protein-1 (MCP1), CCL2 (gene 6347); assay: BSK_4H_MCP1: BioMAP Diversity Plus: 4H Assay for Monocyte Chemoattractant Protein-1 (MCP1) Biomarker Activity (AID 2283018; active means hit-call score of the fitted dose curve at least 0.9, where 1 is the maximum; inactive means score below 0.9); settings: primary human endothelial cells (HUVEC); actives raise or lower the signal
Summary of the method: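 ELISA of MCP-1 (CCL2) 24 h after chemical dosing of HUVEC in the BioMAP 4H system. Gain or loss versus DMSO fitted; parallel SRB staining (560 nm) tracked overt cytotoxicity.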

[10] = read-out: Human Leukocyte Antigen - DR isotype (HLADR), HLA-DRA (gene 3122); assay: BSK_3C_HLADR: BioMAP Diversity Plus: 3C Assay for Human Leukocyte Antigen - DR isotype (HLADR) Biomarker Activity (AID 2283019; active means hit-call score of the fitted dose curve at least 0.9, where 1 is the maximum; inactive means score below 0.9); settings: primary human endothelial cells (HUVEC); actives raise or lower the signal
Summary of the method: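 HUVEC monoculture, HLA-DR measured by ELISA 24 h after chemical dosing. Fitted bidirectionally against DMSO baseline; parallel SRB staining assessed cytotoxicity, with 3C proliferation read by SRB at 48 h.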

[11] = read-out: Interleukin-8 (IL8), CXCL8 (gene 3576); assay: BSK_3C_IL8: BioMAP Diversity Plus: 3C Assay for Interleukin-8 (IL8) Biomarker Activity (AID 2283020; active means hit-call score of the fitted dose curve at least 0.9, where 1 is the maximum; inactive means score below 0.9); settings: primary human endothelial cells (HUVEC); actives raise or lower the signal
Summary of the method: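 IL-8 was measured by ELISA in HUVEC cultures 24 h after chemical dosing, with gain or loss of signal fitted relative to DMSO. Parallel SRB total-protein staining tracked overt cytotoxicity.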

[12] = read-out: Monokine induced gamma interferon (MIG), CXCL9 (gene 4283); assay: BSK_3C_MIG: BioMAP Diversity Plus: 3C Assay for Monokine induced gamma interferon (MIG) Biomarker Activity (AID 2283021; active means hit-call score of the fitted dose curve at least 0.9, where 1 is the maximum; inactive means score below 0.9;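 on AC50: MIG protein level measured by immunoassay in the treated endothelial cultures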); settings: primary human endothelial cells (HUVEC); actives raise or lower the signal
Summary of the method: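 ELISA measurement of MIG in human umbilical vein endothelial cells 24 h after treatment. Cytotoxicity tracked by SRB staining in parallel cultures; gain or loss of signal fitted relative to DMSO.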

[13] = BSK_3C_SRB: Viability Assessment in the BioMAP Diversity Plus: 3C Assay (AID 2283023; active means hit-call score of the fitted dose curve at least 0.9, where 1 is the maximum; inactive means score below 0.9;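 further: fitted both ways against DMSO so a hit may be signal rise or drop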); settings: primary human endothelial cells (HUVEC)
Summary of the method: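 Human umbilical vein endothelial cells in the 3C system, treated 24 h. Total protein measured by 0.1% sulforhodamine B staining after 10% TCA fixation, read at 560 nm; bidirectional fit versus DMSO.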

[14] = read-out: Matrix Metallopeptidase 1 (MMP1), MMP1 (gene 4312); assay: BSK_BE3C_MMP1: BioMAP Diversity Plus: BE3C Assay for Matrix Metallopeptidase 1 (MMP1) Biomarker Activity (AID 2283024; active means hit-call score of the fitted dose curve at least 0.9, where 1 is the maximum; inactive means score below 0.9); settings: primary human bronchial epithelial cells; actives raise or lower the signal
Summary of the method: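 ELISA measurement of MMP-1 after 24 h compound exposure of primary human bronchial epithelial cells. Changes in either direction fitted relative to DMSO; parallel SRB staining checked overt cytotoxicity.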

[15] = BSK_3C_Vis: BioMAP Diversity Plus: 3C Assay for Morphology Visualization (AID 2283025; active means hit-call score of the fitted dose curve at least 0.9, where 1 is the maximum; inactive means score below 0.9;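 further: light microscopy image of cell morphology used as background control; fitted both ways so gain or loss versus DMSO counts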); settings: primary human endothelial cells (HUVEC)
Summary of the method: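 Light-microscopy visualization of HUVEC cultures at 24 h post-treatment, with DMSO as baseline for bidirectional fitting.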

[16] = read-out: Pselectin, SELP (gene 6403); assay: BSK_4H_Pselectin: BioMAP Diversity Plus: 4H Assay for Pselectin Biomarker Activity (AID 2283026; active means hit-call score of the fitted dose curve at least 0.9, where 1 is the maximum; inactive means score below 0.9); settings: primary human endothelial cells (HUVEC); actives raise or lower the signal
Summary of the method: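 ELISA of surface P-selectin on HUVEC, 24 h after dosing, with parallel SRB staining (0.1% after 10% TCA fixation, 560 nm) for overt cytotoxicity. Activity fitted in both directions relative to DMSO.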

[17] = BSK_BE3C_SRB: Viability Assessment in the BioMAP Diversity Plus: BE3C Assay (AID 2283028; active means hit-call score of the fitted dose curve at least 0.9, where 1 is the maximum; inactive means score below 0.9;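 on AC50: fitted both ways so AC50 may mark signal gain or loss versus DMSO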); settings: primary human bronchial epithelial cells
Summary of the method: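 Human bronchial epithelial primary cells in confluent culture, 24 h after chemical dosing; total protein by 0.1% SRB staining after 10% TCA fixation, read at 560 nm. Bidirectional fitting versus DMSO baseline.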

[18] = read-out: Thrombomodulin, THBD (gene 7056); assay: BSK_3C_Thrombomodulin: BioMAP Diversity Plus: 3C Assay for Thrombomodulin Biomarker Activity (AID 2283029; active means hit-call score of the fitted dose curve at least 0.9, where 1 is the maximum; inactive means score below 0.9); settings: primary human endothelial cells (HUVEC); actives raise or lower the signal
Summary of the method: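 ELISA measurement of thrombomodulin on HUVEC surface 24 h after chemical dosing; activity fitted in both directions relative to DMSO vehicle.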

[19] = read-out: Urokinase-type plasminogen activator receptor (uPAR), PLAUR (gene 5329); assay: BSK_4H_uPAR: BioMAP Diversity Plus: 4H Assay for Urokinase-type plasminogen activator receptor (uPAR) Biomarker Activity (AID 2283030; active means hit-call score of the fitted dose curve at least 0.9, where 1 is the maximum; inactive means score below 0.9); settings: primary human endothelial cells (HUVEC); actives raise or lower the signal
Summary of the method: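 Human umbilical vein endothelial cells in the 4H system, 24 h after chemical dosing. Cell-surface uPAR measured by ELISA, fitted in both directions versus DMSO; cytotoxicity checked by SRB total protein in parallel cultures.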

Measured: AC50

Sequence of human Retinoid X Receptor beta (RXRb), RXRB (gene 6257) (P28702 whole entry, looked up, the tested form may be a part): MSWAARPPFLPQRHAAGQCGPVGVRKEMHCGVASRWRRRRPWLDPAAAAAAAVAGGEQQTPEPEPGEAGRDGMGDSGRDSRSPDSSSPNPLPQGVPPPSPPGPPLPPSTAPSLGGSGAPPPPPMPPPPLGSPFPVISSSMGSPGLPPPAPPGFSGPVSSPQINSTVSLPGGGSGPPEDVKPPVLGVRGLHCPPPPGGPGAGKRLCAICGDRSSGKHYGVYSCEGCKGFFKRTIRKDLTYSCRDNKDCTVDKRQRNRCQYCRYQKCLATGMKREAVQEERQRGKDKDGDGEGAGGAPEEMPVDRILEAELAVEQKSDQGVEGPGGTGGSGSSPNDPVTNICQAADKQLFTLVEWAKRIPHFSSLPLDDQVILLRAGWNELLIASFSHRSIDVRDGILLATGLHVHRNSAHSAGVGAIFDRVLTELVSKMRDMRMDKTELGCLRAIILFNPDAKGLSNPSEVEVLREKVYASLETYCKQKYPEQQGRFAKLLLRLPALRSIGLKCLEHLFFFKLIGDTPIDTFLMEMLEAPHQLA
Sequence of human Vitamin D Receptor (VDR), VDR (gene 7421) (P11473 whole entry, looked up, the tested form may be a part): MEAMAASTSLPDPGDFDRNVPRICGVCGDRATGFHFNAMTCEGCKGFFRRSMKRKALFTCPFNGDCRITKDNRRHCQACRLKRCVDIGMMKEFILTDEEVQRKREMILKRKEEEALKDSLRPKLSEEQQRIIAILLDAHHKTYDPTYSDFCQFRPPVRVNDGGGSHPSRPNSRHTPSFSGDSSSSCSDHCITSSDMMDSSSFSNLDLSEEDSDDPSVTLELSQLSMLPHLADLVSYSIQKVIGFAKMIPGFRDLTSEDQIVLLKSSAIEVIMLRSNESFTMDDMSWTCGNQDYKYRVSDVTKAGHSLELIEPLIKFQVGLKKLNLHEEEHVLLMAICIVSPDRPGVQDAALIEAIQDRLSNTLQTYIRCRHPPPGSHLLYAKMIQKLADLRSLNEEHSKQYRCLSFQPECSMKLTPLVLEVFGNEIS
Sequence of human Thyroid Receptor alpha (THRa1), THRA (gene 7067) (P10827 whole entry, looked up, the tested form may be a part): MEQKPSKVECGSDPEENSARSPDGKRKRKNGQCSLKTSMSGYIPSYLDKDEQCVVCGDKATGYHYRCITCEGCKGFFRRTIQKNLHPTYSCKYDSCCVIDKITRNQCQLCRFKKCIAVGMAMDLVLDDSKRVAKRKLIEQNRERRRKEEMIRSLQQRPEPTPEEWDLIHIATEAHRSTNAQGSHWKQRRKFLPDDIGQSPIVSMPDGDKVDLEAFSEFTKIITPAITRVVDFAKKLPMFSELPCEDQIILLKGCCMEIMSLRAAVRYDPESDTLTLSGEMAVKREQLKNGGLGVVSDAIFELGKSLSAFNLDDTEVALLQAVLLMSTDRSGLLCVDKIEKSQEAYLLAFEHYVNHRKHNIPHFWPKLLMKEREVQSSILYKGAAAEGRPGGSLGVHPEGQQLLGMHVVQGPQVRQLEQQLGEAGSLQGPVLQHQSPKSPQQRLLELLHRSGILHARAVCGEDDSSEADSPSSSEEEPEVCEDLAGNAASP
Sequence of Retinoic acid receptor RXR-alpha (Homo sapiens) (P19793 whole entry, looked up, the tested form may be a part): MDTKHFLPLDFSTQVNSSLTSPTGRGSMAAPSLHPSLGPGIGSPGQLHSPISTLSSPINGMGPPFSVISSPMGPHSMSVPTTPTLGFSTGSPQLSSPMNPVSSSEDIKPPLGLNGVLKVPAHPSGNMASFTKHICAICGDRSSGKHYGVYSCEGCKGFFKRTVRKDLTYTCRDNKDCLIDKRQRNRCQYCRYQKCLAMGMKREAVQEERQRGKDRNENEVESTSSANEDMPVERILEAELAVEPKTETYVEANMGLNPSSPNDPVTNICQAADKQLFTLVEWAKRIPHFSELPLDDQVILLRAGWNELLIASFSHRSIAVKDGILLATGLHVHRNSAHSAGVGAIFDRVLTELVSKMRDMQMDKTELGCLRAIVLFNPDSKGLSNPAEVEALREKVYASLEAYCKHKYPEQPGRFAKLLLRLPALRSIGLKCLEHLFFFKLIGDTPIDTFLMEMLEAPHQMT
Sequence of human RAR-related Orphan Receptor gamma (RORg), RORC (gene 6097) (P51449 whole entry, looked up, the tested form may be a part): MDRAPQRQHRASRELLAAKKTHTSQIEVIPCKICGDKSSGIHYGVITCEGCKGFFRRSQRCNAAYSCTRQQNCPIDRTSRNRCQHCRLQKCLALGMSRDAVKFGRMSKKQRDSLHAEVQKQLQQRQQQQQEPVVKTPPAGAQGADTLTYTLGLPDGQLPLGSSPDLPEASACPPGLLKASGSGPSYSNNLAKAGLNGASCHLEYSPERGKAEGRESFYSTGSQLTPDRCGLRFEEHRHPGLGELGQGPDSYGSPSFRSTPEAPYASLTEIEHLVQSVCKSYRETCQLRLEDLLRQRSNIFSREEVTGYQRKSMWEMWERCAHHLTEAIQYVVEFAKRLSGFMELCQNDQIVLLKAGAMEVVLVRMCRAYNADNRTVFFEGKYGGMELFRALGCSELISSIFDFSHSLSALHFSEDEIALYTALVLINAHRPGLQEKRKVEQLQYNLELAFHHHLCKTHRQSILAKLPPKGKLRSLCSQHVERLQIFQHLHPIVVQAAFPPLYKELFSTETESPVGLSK
Sequence of E-selectin (Homo sapiens) (P16581 whole entry, looked up): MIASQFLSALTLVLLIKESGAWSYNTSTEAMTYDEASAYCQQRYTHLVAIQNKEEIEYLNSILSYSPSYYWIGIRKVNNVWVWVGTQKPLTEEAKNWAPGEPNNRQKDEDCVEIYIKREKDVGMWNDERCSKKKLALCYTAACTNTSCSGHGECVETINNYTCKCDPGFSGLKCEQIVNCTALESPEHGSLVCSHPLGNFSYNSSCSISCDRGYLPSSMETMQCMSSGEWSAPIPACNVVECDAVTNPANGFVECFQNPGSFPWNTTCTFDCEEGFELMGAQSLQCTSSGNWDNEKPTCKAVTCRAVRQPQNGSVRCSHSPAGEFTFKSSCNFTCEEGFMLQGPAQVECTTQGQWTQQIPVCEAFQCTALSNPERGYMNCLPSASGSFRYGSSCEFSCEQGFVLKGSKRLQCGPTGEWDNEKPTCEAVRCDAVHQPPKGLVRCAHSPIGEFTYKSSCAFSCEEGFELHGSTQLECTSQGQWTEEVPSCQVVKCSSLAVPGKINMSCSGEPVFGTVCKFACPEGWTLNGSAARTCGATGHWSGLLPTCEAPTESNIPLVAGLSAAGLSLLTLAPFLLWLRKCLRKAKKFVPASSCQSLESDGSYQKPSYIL

C=C(C)[C@@H]1CC=C(C)C(=O)C1
inactive: [1] | [2] | [3] | [4]

CCCN(CCC)S(=O)(=O)c1ccc(C(=O)O)cc1
inactive: [1] | [2] | [4]

O=[N+]([O-])c1ccc(O)cc1C(F)(F)F
inactive: [1] | [2] | [5] | [4]

CCOC(=O)c1ccc(N)cc1
inactive: [1] | [2] | [4]

CC(=O)c1ccccn1
inactive: [1] | [2] | [3]

COc1cc(C(C)C)ccc1C
inactive: [1] | [2] | [4]

O=C(CS)OCCOC(=O)CS
inactive: [2] | [4]
active: [1] 67 µM

O=C1NC2NC(=O)NC2N1 (stereo not given)
inactive: [1] | [2] | [4]

c1ccc(Oc2ccccc2)cc1
active: [5] 114 µM | [6] 35.9 µM | [8] 30.3 µM | [9] 32.9 µM | [10] 32.8 µM | [11] 20 µM | [13] 30 µM | [15] 37.8 µM | [16] 30.8 µM
not listed: [3]
inactive: all other assays above

CC(C)=CCCC(C)CC(=O)O (stereo not given)
inactive: [1] | [2] | [5] | [4]

Oc1c(Cl)cc(Cl)c(Cl)c1Cc1c(O)c(Cl)cc(Cl)c1Cl
inactive: [1] | [2] | [4] | [18]
active: [5] 12.7 µM | [6] 13 µM | [7] 2.02 µM | [9] 1.31 µM | [10] 2.48 µM | [11] 28.2 µM | [12] 31.1 µM | [13] 5.1 µM | [14] 2.26 µM | [15] 13.7 µM | [16] 1.05 µM | [17] 5.21 µM | [19] 2.26 µM

CC(C)OCCO
inactive: [1] | [2] | [4]

C=CCOC(=O)CCCCCC
inactive: [1] | [2] | [5] | [4]

Cc1ccc(N)c(S(=O)(=O)O)c1
inactive: [1] | [2] | [4]

CCOC(=O)CC(C)O (stereo not given)
inactive: [1] | [2] | [3] | [4]

CCCC(=O)c1ccccc1
inactive: [1] | [2] | [3] | [4]

CC1=NN(c2ccc(S(=O)(=O)O)cc2)C(=O)C1
inactive: [1] | [2] | [3] | [4]

OCC#CCO
inactive: [1] | [2] | [4]
